Molecules are shown by their SMILES. “And” between values parts separate entries of the source, which are not always exact repeats. Identical values can stand only once. Some compounds were tested as several samples or in several runs, with calls that do not always agree. The source made the active and inactive calls. The calls were made as follows: active = hit-call score of the fitted dose curve at least 0.9, where 1 is the maximum; inactive = score below 0.9.

What all share (conditions): mRNA level, 48 h; actives raise or lower the signal
Read-out in experiment [1]: Glutathione S-transferase M3 (GSTM3), GSTM3 (gene 2947)
Kind of experiment: LTEA_HepaRG_GSTM3: Life Technologies and Expression Analysis (LTEA) Assay for Glutathione S-transferase M3 (GSTM3) using HepaRG (AID 2283501). The gist of the method: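 Changes in GSTM3 expression, an oxidative-stress marker, were scored by bidirectional curve fitting against 0.5% DMSO vehicle. Human HepaRG cultures received chemicals for 48 h in duplicate, highest concentration 100 uM with half-log dilutions.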

Read-out in experiment [2]: Heat shock 70 kDa protein 1 (HSPA1A), gene 3303
Nature of the experiment: LTEA_HepaRG_HSPA1A: Life Technologies and Expression Analysis (LTEA) Assay for Heat shock 70 kDa protein 1 (HSPA1A) using HepaRG (AID 2283502). The gist of the method: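 HSPA1A induction in human HepaRG liver cells is measured after 48 h of chemical treatment (100 uM maximum, 0.5% DMSO vehicle). Expression comes from qRT-PCR normalized to endogenous controls.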

Read-out in experiment [3]: Hypoxia-inducible factor 1-alpha (Homo sapiens) (UniProt Q16665)
Nature of the experiment: LTEA_HepaRG_HIF1A: Life Technologies and Expression Analysis (LTEA) Assay for Hypoxia-inducible factor 1 (HIF1A) Trancription factor using HepaRG (AID 2283503).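 Also: HIF1A transcript by TaqMan qRT-PCR normalized to ACTB GAPDH and POLR2A.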 The essentials: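 HepaRG, 48 h exposure, 8-pt half-log series from 100 uM, 0.5% DMSO vehicle, duplicates. Readout: HIF1A transcript by qRT-PCR (Fluidigm array), housekeeping-normalised. Bidirectional curve fit vs DMSO baseline.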

Read-out in experiment [4]: 3-Hydroxy-3-Methylglutaryl-CoA Synthase 2 (HMGCS2), HMGCS2 (gene 3158)
Kind of experiment: LTEA_HepaRG_HMGCS2: Life Technologies and Expression Analysis (LTEA) Assay for 3-Hydroxy-3-Methylglutaryl-CoA Synthase 2 (HMGCS2) using HepaRG (AID 2283504). The essentials:
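Expression of HMGCS2 in human HepaRG liver cells is measured by qRT-PCR 48 h after dosing (highest 100 uM, half-log series, 0.5% DMSO). Values come from bidirectional concentration-response fitting with DMSO as baseline.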

Read-out in experiment [5]: HGF (gene 3082)
Nature of the experiment: LTEA_HepaRG_HGF: Life Technologies and Expression Analysis (LTEA) Assay for Hepatocyte Growth Facto (HGF) using HepaRG (AID 2283505). The essentials: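 Gain or loss of HGF mRNA in human HepaRG liver cells after 48 h chemical exposure; eight concentrations up to 100 uM with 0.5% DMSO vehicle, quantified by TaqMan qRT-PCR.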

Read-out in experiment [6]: Insulin Like Growth Factor 1 (IGF1), IGF1 (gene 3479)
Kind of experiment: LTEA_HepaRG_IGF1: Life Technologies and Expression Analysis (LTEA) Assay for Insulin Like Growth Factor 1 (IGF1) using HepaRG (AID 2283506). The gist of the method: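 Using human HepaRG liver cells, IGF1 transcript induction or suppression is measured 48 h after dosing across eight concentrations capped at 100 uM. Values derive from bidirectional concentration-response fitting with DMSO as baseline.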

Read-out in experiment [7]: Intercellular Adhesion Molecule 1 (ICAM1), ICAM1 (gene 3383)
Nature of the experiment: LTEA_HepaRG_ICAM1: Life Technologies and Expression Analysis (LTEA) Assay for Intercellular Adhesion Molecule 1 (ICAM1) using HepaRG (AID 2283507). The gist of the method:
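Gain or loss of transcript in HepaRG hepatic cells is quantified by qRT-PCR after 48 h chemical exposure (up to 100 uM, half-log steps), with DMSO as baseline.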

Read-out in experiment [8]: Insulin-like growth factor-binding protein 1 (IGFBP1), IGFBP1 (gene 3484)
Nature of the experiment: LTEA_HepaRG_IGFBP1: Life Technologies and Expression Analysis (LTEA) Assay for Insulin-like growth factor-binding protein 1 (IGFBP1) using HepaRG (AID 2283508). The gist of the method:
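mRNA induction or loss was quantified by qRT-PCR after 48 h chemical exposure of human HepaRG cells, with 0.5% DMSO as vehicle and baseline. Concentration-response over eight points up to 100 uM.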

Read-out in experiment [9]: Interleukin 6 (IL6), IL6 (gene 3569)
Kind of experiment: LTEA_HepaRG_IL6: Life Technologies and Expression Analysis (LTEA) Assay for Interleukin 6 (IL6) using HepaRG (AID 2283509). The essentials:
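HepaRG cells exposed in duplicate for 48 h to eight half-log concentrations, top 100 uM, in 0.5% DMSO serum-free induction medium. mRNA measured by qRT-PCR, normalized to ACTB, GAPDH and POLR2A. Bidirectional fit versus DMSO.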

Read-out in experiment [10]: Interleukin 6 Receptor (IL6R), IL6R (gene 3570)
Kind of experiment: LTEA_HepaRG_IL6R: Life Technologies and Expression Analysis (LTEA) Assay for Interleukin 6 Receptor (IL6R) using HepaRG (AID 2283510).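 As to AC50: differentiated human HepaRG liver cells in serum-free induction medium; TaqMan qRT-PCR signal normalized to ACTB GAPDH and POLR2A housekeeping genes.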 On the procedure:
LTEA_HepaRG is a cell based, multiplexed-readout assay that uses HepaRG, a human liver cell line, with measurements taken at 48 hours after chemical dosing on a 96-well plate.LTEA_HepaRG_IL6R is one of 102 assay component(s) measured in the LTEA HepaRG cell culture assay. It is a marker of Inflammation.Data from the assay component LTEA_HepaRG_IL6R was analyzed into 1 endpoint. This assay endpoint, LTEA_HepaRG_IL6R, was analyzed with bidirectional fitting relative to DMSO as the negative control and baseline of activity. Using a type of inducible reporter, measures of mRNA induction for gain or loss-of-signal activity can be used to understand regulation of transcription factor activity. To generalize the intended target to other relatable targets, this assay endpoint is annotated to the cytokine receptor intended target family, where the subfamily is JAK-STAT cytokine receptor.
A total of 1060 chemcials from the ToxCast library were tested in eight-point concentration-response experiments. Cell culture and cytotoxicity assays were conducted at Thermo Fisher Scientific's Custom Services facility (Madison, WI). A single lot of human HepaRG cells (Thermo Fisher Scientific, Frederick, MD) was used for the cell culture experiments. 96-well format collagen type I coated plates of human HepaRG cells were prepared using established methods. Briefly, cryopreserved HepaRG cells were thawed, plated at a density of approximately 100,000 cells/well in HepaRG Thaw, Plate, and General Purpose media (HPRG770, Thermo Fisher Scientific), and incubated for 48 hours. 0.5% DMSO was selected as vehicle control to balance the requisite need of DMSO in HepaRG cultures to maintain differentiation (for example, baseline metabolism, proportions of hepatocytes vs. cholangiocytes), while enabling further hepatic receptor pathway activation (for example, PXR and CAR) in response to chemical exposure. 48 hours after plating, the culture medium was replaced with HepaRG Serum-Free Incudtion Media. Cells were exposed to each test chemical in duplicate and maintained in CO2 incubators for another 48 hours. Chemical plates were thawed to room temperature and 200x concentrations of treatment groups were prepared. 8-point conentration-reponse curves were made with the highest exposure at 100 uM, followed by half-log dilutions, all in 0.5% DMSO. Each test plate contained variouse controls, induction positive controls (1mM phenobarbital), cytotoxicity positive controls ([…] aflatoxin B1), vehicle controls (0.5% DMSO), and total lysis controls (0.5% DMSO). Cell morphology images were taken using an Essen IncuCyte FLR automated microscope, with six 96-well plates imaged in about 24 minutes. Images were captured and exported and JPEG files. Spent culture media was transfered to black-well plates for the LDH assay, and remaining media was sorted at -80 C for later use. Cells were treated with RLT buffer and frozen until shipped for gene expression analysis. Total RNA was isolated from the cell suspension in 75 uL of Buffer RLT (Qiagen, Germantown, MD 20874) by Quintiles/Expression Analysis (Durham, NC) using a custom isolation procedure. Total RNA from each plate well was transferred to a preamplification plate. Fluidigm's 96.96 Dynamic ArrayTM (Fluidigm, Amsterdam, the Netherlands) technology was used for gene expression analyses by quantitative reverse transcription polymerase chain reaction (qRT-PCR, performed by Quintiles/Expression Analysis, Durham, NC)89. Standard TaqManTM Assays (Applied Biosystems/ThermoFisher Scientific, Foster City, CA) were used to assess the expression of 93 genes selected based on their selectivity and sensitivity to important hepatic receptors known to be modulated by environmental chemicals; importance in human hepatocyte functionality; and hepatotoxicity. […]

Hypoxia-inducible factor 1-alpha (Homo sapiens), sequence (Q16665 whole entry, looked up): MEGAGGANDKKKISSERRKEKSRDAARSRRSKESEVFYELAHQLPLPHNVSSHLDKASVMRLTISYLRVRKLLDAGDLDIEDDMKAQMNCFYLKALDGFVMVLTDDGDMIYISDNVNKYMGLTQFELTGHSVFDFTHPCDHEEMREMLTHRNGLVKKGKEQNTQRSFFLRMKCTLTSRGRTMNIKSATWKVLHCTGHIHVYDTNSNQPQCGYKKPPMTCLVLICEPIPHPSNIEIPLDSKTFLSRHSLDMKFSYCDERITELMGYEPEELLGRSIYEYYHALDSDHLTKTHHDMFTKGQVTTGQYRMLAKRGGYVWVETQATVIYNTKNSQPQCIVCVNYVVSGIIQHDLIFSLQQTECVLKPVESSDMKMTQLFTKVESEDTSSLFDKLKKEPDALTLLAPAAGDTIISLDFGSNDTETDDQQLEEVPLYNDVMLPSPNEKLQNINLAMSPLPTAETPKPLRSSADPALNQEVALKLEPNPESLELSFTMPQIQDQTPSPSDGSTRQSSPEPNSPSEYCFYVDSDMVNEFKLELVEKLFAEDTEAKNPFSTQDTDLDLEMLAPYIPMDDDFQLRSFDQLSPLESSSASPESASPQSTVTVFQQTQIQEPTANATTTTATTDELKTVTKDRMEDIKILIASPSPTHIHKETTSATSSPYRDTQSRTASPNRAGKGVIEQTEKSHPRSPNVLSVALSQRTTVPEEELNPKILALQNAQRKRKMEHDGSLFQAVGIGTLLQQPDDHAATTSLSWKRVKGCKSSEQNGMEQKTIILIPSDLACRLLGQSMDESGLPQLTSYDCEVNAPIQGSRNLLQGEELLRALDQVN

Regarding `C#C[C@]1(O)CC[C@H]2[C@@H]3CCc4cc(O)ccc4[C@H]3CC[C@@]21C`, the compound was classed as inactive in experiment [1], in experiment [2], in experiment [3], in experiment [4], in experiment [5] and in [6]. For the same compound, the result in [7], in [8], in [9] and in [10] was inactive.

For the compound `CCCCOCCOCCO`, the compound was called inactive in experiment [1], in experiment [2], in [3], in [4], in experiment [5] and in experiment [6]. Also, the call in experiment [7], in experiment [8], in experiment [9] and in experiment [10] was inactive.

As for `COC(=O)c1ccc(C(=O)OC)cc1`, the outcome in [1], in experiment [2], in experiment [3], in [4], in [5] and in experiment [6] was inactive. The compound was classed as inactive in experiment [7], in experiment [8], in experiment [9] and in experiment [10].

As a reminder, the AC50 is the concentration at which the activity in the assay is half-maximal. Regarding `C[C@]12CC[C@@H]3c4ccc(O)cc4CC[C@H]3[C@@H]1CC[C@@H]2O`, the call in [1], in experiment [2], in experiment [4], in experiment [5], in experiment [7] and in experiment [8] was inactive. For the same compound, the compound was called inactive in experiment [9] and in experiment [10]. The AC50 in [6] was 31.2 µM (active).

`CC/C(=C(\c1ccccc1)c1ccc(OCCN(C)C)cc1)c1ccccc1`: the compound was called inactive in [1], in experiment [3], in experiment [4], in experiment [5], in experiment [6] and in experiment [10]. Also, the AC50 in experiment [2] was 74.8 µM (active) and 76.4 µM (active); in experiment [3], 82 µM (active); in [4], 66 µM (active); in experiment [6], 84.6 µM (active); in experiment [7] it was 85.1 µM (active) and 99.2 µM (active); in [8] it was 65.9 µM (active) and 57 µM (active). Moreover, the AC50 in experiment [9] is 71.4 µM (active) and 92.3 µM (active); in experiment [10], 93.4 µM (active).

`O=C(c1ccc(OCCN2CCCCC2)cc1)c1c(-c2ccc(O)cc2)sc2cc(O)ccc12`: the compound was called inactive in [1], in [5] and in experiment [10]. In addition, the AC50 was 88.1 µM (active) in experiment [2]; 3.14 µM (active) in experiment [4]; 78.3 µM (active) in experiment [6]; 71 µM (active) in experiment [7]; 75.6 µM (active) in [8]; 75.9 µM (active) in experiment [9].

For the compound `C=C(C)C(N)=O`, the compound was classed as inactive in [1], in experiment [2], in experiment [3], in experiment [4], in [5] and in [6]. The outcome in experiment [7], in [8], in experiment [9] and in experiment [10] was inactive.

The values are drawn from PubChem BioAssay (EPA / NIEHS).
